Several values for one entry are separate records, joined by “and”; a condition that tells them apart may be missing. Equal entries are not always repeated. Records with an inconclusive call do not appear. Some structures have more than one record in an assay (separate samples or runs), and their calls can disagree. Activity calls are given as the source filed them. Unless noted, calls follow the shape of the dose curve; as a rule, active = well fitted curve in the direction sought with a large enough effect in the repeat runs; inconclusive = weak or mixed curves; inactive = no such curve, though single readings can be large; an effect the other way counts as inactive or inconclusive.

In PubChem BioAssay (Tox21) one finds Potency and activity change, positive = activation data, which are given here for eight compounds.

For assay [1], the target named is Luciferin 4-monooxygenase (Photinus pyralis) (UniProt P08659). The assay is described as follows: qHTS assay to identify small molecule inhibitors of firefly luciferase (AID 1224835). Also: % is scaled to controls: 0 for no effect and ±100 for the full control effect; nearly all actives have a fitted effect of over 25% in size. The gist of the method: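 Quantitative HTS format; KM concentrations of both substrates. Purified P. pyralis FLuc activity quantified from luminescence images.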
Sequence of Luciferin 4-monooxygenase (Photinus pyralis) (P08659 whole entry, looked up): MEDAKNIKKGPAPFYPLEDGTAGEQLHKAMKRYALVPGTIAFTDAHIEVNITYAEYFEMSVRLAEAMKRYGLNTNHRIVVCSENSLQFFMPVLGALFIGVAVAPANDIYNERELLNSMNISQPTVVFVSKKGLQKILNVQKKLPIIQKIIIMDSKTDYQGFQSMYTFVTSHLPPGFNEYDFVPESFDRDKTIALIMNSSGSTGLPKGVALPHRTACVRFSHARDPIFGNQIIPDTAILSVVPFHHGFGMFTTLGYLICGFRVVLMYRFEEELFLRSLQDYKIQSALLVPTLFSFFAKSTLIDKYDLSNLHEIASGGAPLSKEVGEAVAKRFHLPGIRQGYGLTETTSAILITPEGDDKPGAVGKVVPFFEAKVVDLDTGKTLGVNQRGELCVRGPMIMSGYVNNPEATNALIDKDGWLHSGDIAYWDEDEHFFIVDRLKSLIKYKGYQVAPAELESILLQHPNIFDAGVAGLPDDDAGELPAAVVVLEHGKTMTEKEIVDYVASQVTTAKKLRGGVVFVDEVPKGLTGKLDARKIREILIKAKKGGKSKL
The target in assay [2] is Nuclear receptor subfamily 1 group I member 3 (Homo sapiens) (UniProt Q14994). The assay is described as follows: qHTS assay to identify small molecule antagonists of the constitutive androstane receptor (CAR) signaling pathway (AID 1224838).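 Also: HepG2 cells stably expressing hCAR with CYP2B6 luciferase reporter stimulated by CITCO; % is scaled to controls: 0 for no effect and ±100 for the full control effect; nearly all actives have a fitted effect of over 40% in size.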 In a few lines: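 HepG2-CYP2B6-hCAR cells; 4 h pre-incubation; cpd (15 conc) + CITCO 50 nM final; 24 h, 37 C/5% CO2; ONE-Glo, luminescence.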
Sequence of Nuclear receptor subfamily 1 group I member 3 (Homo sapiens) (Q14994 whole entry, looked up): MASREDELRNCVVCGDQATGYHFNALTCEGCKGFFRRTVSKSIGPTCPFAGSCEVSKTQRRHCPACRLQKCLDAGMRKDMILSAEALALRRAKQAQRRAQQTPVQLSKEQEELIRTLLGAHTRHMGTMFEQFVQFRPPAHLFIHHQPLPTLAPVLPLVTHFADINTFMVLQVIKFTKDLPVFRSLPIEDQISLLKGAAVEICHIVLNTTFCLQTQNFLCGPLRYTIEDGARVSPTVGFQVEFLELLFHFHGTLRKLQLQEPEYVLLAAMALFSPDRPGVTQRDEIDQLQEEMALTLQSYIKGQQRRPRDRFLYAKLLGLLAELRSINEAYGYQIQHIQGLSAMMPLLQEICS
(In general: qHTS replaces the single test concentration by a dilution series.)

Assay [3] can be described thus: qHTS assay to identify small molecule antagonists of the estrogen related receptor signaling pathway with the pleiotropic PPARgamma coactivator (PGC) from Tox21 10K library - cell viability counter screen (AID 1224840; active = well fitted cell-killing curve with a large enough effect in the repeat runs, not every such curve was filed as active; also: nearly all actives have a fitted effect of over 40% in size; also: potency is read from the fitted curve at half-maximal effect). The gist of the method:
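PGC/ERR cells, 2,000/well; 6 h pre-incubation 37 C/5% CO2; cpd in DMSO via pin tool; 17.5 h 37 C; CellTiter-Fluor, 30 min; fluorescence.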

The nature of assay [4]: qHTS assay to identify small molecule agonists of the estrogen related receptor signaling pathway with the pleiotropic PPARgamma coactivator (PGC) from Tox21 10K library (AID 1224842). Also: % is scaled to controls: 0 for no effect and ±100 for the full control effect; nearly all actives have a fitted effect of over 15% in size. In a few lines:
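PGC/ERR reporter cells (NTP line) were seeded 2,000 per well, rested 6 h at 37 C/5% CO2, then pin-dosed with compounds in DMSO for 18 h at 37 C; luciferase read by One-Glo luminescence after 30 min at room temperature.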

Assay [5] addresses Thyrotropin receptor (Homo sapiens) (UniProt P16473). The assay is described as follows: qHTS assay to identify small molecule agonists of the thyroid stimulating hormone receptor (TSHR) signaling pathway (AID 1224843; calls by dose curve; also: nearly all actives have a fitted effect of over 45% in size; also: potency is read from the fitted curve at half-maximal effect; as to activation: % is scaled to controls: 0 for no effect and ±100 for the full control effect). The gist of the method:
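Cell line HEK293 with TSHR; density 800/well. Exposure 30 min RT. Readout HTRF cAMP (cAMP-d2/anti-cAMP-cryptate), 1 h RT before reading.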

The nature of assay [6]: qHTS assay to identify small molecule agonists of the estrogen related receptor (ERR) signaling pathway from Tox21 library (AID 1224849; calls by dose curve; also: % is scaled to controls: 0 for no effect and ±100 for the full control effect; nearly all actives have a fitted effect of over 15% in size). The settings on record: ERR reporter cell line, ONE-Glo luciferase, 18 h. In a few lines:
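ERR cells, 6 h pre-incubation 37 C/5% CO2; cpd in DMSO pinned; 18 h 37 C; ONE-Glo added, 30 min RT; luminescence read. Agonist mode, qHTS.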

Assay [7] is described as follows: qHTS RealTime-Glo MT Cell Viability Assay in HepG2 cells - 24 hour (AID 1224867). Also: nearly all actives have a fitted effect of over 50% in size. Also: potency is read from the fitted curve at half-maximal effect. The gist of the method:
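Cells + NanoLuc/prosubstrate dispensed (600 cells/well) → 5 h at 37 C/5% CO2 → compounds in DMSO transferred → 40 h incubation at 37 C, luminescence read at 0, 8, 16, 24, 32, 40 h.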

Assay [8] can be described thus: qHTS RealTime-Glo MT Cell Viability Assay in HEK293 cells - 32 hour (AID 1224868). Also: nearly all actives have a fitted effect of over 50% in size. Also: potency is read from the fitted curve at half-maximal effect. In a few lines:
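Tox21 10K qHTS, HEK293, 600 cells/well, RealTime-Glo reagent co-dispensed with cells; 5 h preincubation, compound by pintool, 37 C, luminescence at 0–40 h.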

The nature of assay [9]: A CellTox Green Cytotoxicity Assay to monitor cytotoxicity in HEK293 cells - 0 hour (AID 1224869). Also: % is scaled to controls: 0 for no effect and ±100 for the full control effect; nearly all actives have a fitted effect of over 50% in size. The gist of the method:
(§1)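 Nonlytic real-time cytotoxicity: HEK293 + CellTox Green reagent plated, 5 h preincubation, pintool compound addition (23 nL in DMSO), 37 C for 40 h, fluorescence measured at successive time points.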

A short description of assay [10]: qHTS RealTime-Glo MT Cell Viability Assay in HepG2 cells - 40 hour (AID 1224870). Also: nearly all actives have a fitted effect of over 50% in size. Also: potency is read from the fitted curve at half-maximal effect. In a few lines:
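HepG2 cells mixed with RealTime-Glo MT reagents (NanoLuc plus cell-permeant prosubstrate) were seeded at 600 cells/well, incubated 5 h at 37 C/5% CO2, then pinned with compounds in DMSO; nonlytic luminescence tracked viability during 40 h treatment.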

The target of assay [11] is Nuclear receptor subfamily 1 group I member 3 (Homo sapiens) (UniProt Q14994). Briefly: qHTS assay to identify small molecule agonists of the constitutive androstane receptor (CAR) signaling pathway (AID 1224839).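 Also: HepG2 cells stably carrying human CAR and a CYP2B6 luciferase reporter; % is scaled to controls: 0 for no effect and ±100 for the full control effect; nearly all actives have a fitted effect of over 15% in size.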 The gist of the method: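 Readout: firefly luciferase luminescence via ONE-Glo. System: HepG2 double-stable for hCAR and CYP2B6-2.2kb. Conditions: 15-point compound titration, PK11195 at 0.75 uM final, 24 h incubation.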

Assay [12] can be described thus: qHTS assay to identify small molecule antagonists of the estrogen related receptor signaling pathway with the pleiotropic PPARgamma coactivator (PGC) from Tox21 10K library (AID 1224841; call rule not given here; also: potency is read from the fitted curve at half-maximal effect). In a few lines:
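PGC/ERR cell line, 2,000 cells/well; 6 h pre-incubation 37 C/5% CO2; compounds (DMSO) pinned in; 18 h, 37 C; One-Glo, 30 min RT; luminescence.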

Assay [13] is described as follows: qHTS assay to identify small molecule agonists of the hypoxia (HIF-1) signaling pathway - cell viability counter screen (AID 1224844; calls by dose curve; also: nearly all actives have a fitted effect of over 50% in size; also: potency is read from the fitted curve at half-maximal effect). The gist of the method:
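ME-180 HRE-bla cells, 2,000/well, 0.5% dialyzed FBS; 5 hr settle, 17 hr compound at 37C/5% CO2; CCF4-AM reporter read first, then CellTiter-Glo luminescence after 30 min RT.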

The nature of assay [14]: qHTS assay to identify small molecule agonists of H2AX (AID 1224845; active = well fitted activation curve with a large enough effect in the signal ratio in the repeat runs, not every such curve was filed as active; the % refers to the signal ratio; also: % is scaled to controls: 0 for no effect and ±100 for the full control effect). The gist of the method:
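Wild-type CHO-K1 cells plated overnight, then exposed 3 hr at 37C to compounds at 15 concentrations (0.76% DMSO). Lysed, then HTRF anti-pH2AX(S139)-cryptate/anti-H2AX-d2 detection after 24 hr at room temperature; emissions 665 and 620 nm.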

The nature of assay [15]: qHTS assay to identify small molecule agonists of H2AX - cell viability counter screen (AID 1224847; calls by dose curve; also: nearly all actives have a fitted effect of over 30% in size; also: potency is read from the fitted curve at half-maximal effect). The gist of the method:
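For this counter screen, overnight-attached CHO-K1 cells received test compounds (15 concentrations, 0.76% DMSO final); 3 hr later at 37C, CellTiter-Glo reagent was added and luminescence recorded after 30 min at room temperature.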

A short description of assay [16]: qHTS assay to identify small molecule antagonists of the estrogen related receptor (ERR) signaling pathway from Tox21 library (AID 1224848). In a few lines:
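Screening used an ERR reporter line supplied by NTP, exposed for 18 h at 37 C to library compounds delivered in DMSO. Signal was luciferase luminescence developed with ONE-Glo at room temperature for 30 min.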

Assay [17] in a line: A CellTox Green Cytotoxicity Assay to monitor cytotoxicity in HEK293 cells - 40 hour (AID 1224871). Also: % is scaled to controls: 0 for no effect and ±100 for the full control effect; nearly all actives have a fitted effect of over 45% in size. The gist of the method:
as §1

Assay [18] is described as follows: qHTS assay to identify small molecule agonists of the constitutive androstane receptor (CAR) signaling pathway - cell viability counter screen (AID 1224836). Also: % is scaled to controls: 0 for no effect and ±100 for the full control effect; nearly all actives have a fitted effect of over 45% in size. The gist of the method: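 Double-stable HepG2 hepatoma cells (hCAR plus CYP2B6-2.2kb) are treated for 23 h at 37 C with test compounds in 15-point concentration series. PK11195 at 0.75 uM final is co-added. Cell viability is quantified by CellTiter-Fluor.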

Assay [19] is described as follows: qHTS assay to identify small molecule antagonists of the constitutive androstane receptor (CAR) signaling pathway - cell viability counter screen (AID 1224837). Also: % is scaled to controls: 0 for no effect and ±100 for the full control effect; nearly all actives have a fitted effect of over 45% in size. The gist of the method: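 HepG2-CYP2B6-hCAR cells, 2500/well, 4 hr pre-incubation; compound titration, 15 conc.; CITCO 50 nM final; 23 hr, 37 C/5% CO2; CellTiter-Fluor, fluorescence intensity.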
A short description of assay [20]: qHTS assay to identify small molecule agonists of the hypoxia (HIF-1) signaling pathway (AID 1224846; active = well fitted activation curve with a large enough effect in the signal ratio in the repeat runs, not every such curve was filed as active; the % refers to the signal ratio; also: % is scaled to controls: 0 for no effect and ±100 for the full control effect). In a few lines:
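Cell line: CellSensor HRE-bla ME-180; 2,000 cells/well; 0.5% dialyzed FBS; 5 h preincubation; DMSO compound pin transfer; 17 h, 37C, 5% CO2; CCF4-AM added; bla FRET signal scored for activation.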

Sequence of Thyrotropin receptor (Homo sapiens) (P16473 whole entry, looked up): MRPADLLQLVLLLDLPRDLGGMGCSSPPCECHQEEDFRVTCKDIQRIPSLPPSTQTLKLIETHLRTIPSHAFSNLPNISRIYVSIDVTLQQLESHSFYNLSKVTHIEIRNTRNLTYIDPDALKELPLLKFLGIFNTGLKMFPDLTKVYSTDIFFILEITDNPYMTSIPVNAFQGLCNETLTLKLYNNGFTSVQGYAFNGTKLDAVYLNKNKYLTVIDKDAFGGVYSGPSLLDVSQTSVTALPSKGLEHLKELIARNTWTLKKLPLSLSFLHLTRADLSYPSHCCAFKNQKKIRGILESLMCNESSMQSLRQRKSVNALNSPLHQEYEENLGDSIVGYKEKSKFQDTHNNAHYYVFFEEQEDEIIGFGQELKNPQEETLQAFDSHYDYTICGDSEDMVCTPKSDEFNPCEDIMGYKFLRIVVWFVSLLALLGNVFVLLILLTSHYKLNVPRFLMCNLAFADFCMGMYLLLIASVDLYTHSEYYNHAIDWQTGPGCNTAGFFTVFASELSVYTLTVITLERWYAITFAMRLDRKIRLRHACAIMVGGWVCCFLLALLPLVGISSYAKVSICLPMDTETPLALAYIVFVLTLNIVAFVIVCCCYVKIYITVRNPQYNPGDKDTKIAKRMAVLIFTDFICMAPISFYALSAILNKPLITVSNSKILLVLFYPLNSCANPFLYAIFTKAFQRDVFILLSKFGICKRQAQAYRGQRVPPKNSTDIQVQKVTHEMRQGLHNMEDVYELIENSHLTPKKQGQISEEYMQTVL

As to `Cc1cc(=O)oc2cc(O)cc(O)c12`, the Potency entry in [1], in assay [2], in [3], in assay [4], in [5] and in assay [7] was “inactive” each time. The Potency result in assay [8], in [9] and in assay [10] was “inactive” in each case. Further, in assay [6] (at 92.4 µM (top of the series)), the activity change, positive = activation is -20.6% (inactive).
For `CCCCCCCCCCCCCC[N+](C)(C)Cc1ccccc1`, the Potency result in assay [1], in assay [11], in assay [4], in [14] and in [9] was “inactive” each time. The Potency is 62.1 µM (active) and inactive in assay [3]; 31.1 µM (active) and 11.9 µM (active) and 15.8 mM (active) in assay [12]; 43.9 µM (active) in [5]; “inactive and 17.8 mM (active)” in [13]; 25.7 µM (active) and 49.2 µM (active) in [15]; 9.84 µM (active) and 10.6 µM (active) and 11.2 mM (active) in [16]. Moreover, the Potency was 44.3 µM (active) and 10.7 µM (active) and 17.8 mM (active) in [7]; 3.52 µM (active) and 3.01 µM (active) and 2.82 mM (active) in assay [8]; 22.2 µM (active) and 9.52 µM (active) and 15.8 mM (active) in [10]. For the same compound, the activity change, positive = activation in [6] (at 42.5 µM (top of the series)) is -57.9% (inactive); in [6] (at 92.4 µM (top of the series)), -69.7% (inactive); in [6] (at 46.2 mM (top of the series)), -75.1% (inactive).
On to `S=c1nccc[nH]1`, for which the Potency entry in assay [1], in assay [11], in [3], in [12], in assay [4] and in [13] was “inactive” in each case. For the same compound, the Potency result in assay [14], in [7], in assay [8], in assay [9], in [10] and in assay [17] was “inactive” in each case. Further, the activity change, positive = activation in assay [6] (at 92.4 µM (top of the series)) was -6.52% (inactive).
`Clc1nnc(Cl)c2ccccc12`: the Potency result in assay [18], in [19], in assay [2], in assay [11], in assay [3] and in assay [13] was “inactive” throughout. Also, the Potency result in [20], in assay [7], in [8], in assay [9], in assay [10] and in [17] was “inactive” in each case.
Turning to `CCCC1CCC(=O)CC1`, the Potency entry in assay [18], in assay [19], in [2], in assay [11], in assay [3] and in assay [13] was “inactive” each time. Further, the Potency result in assay [14], in [20], in assay [15], in assay [7], in assay [8] and in assay [9] was “inactive” in each case. The Potency entry in assay [10] and in [17] was “inactive” in each case.
With `CCOC(=O)c1ccc(C2CCC(NC[C@H](O)COc3ccc(O)c(NS(C)(=O)=O)c3)CC2)cc1` (stereo partly drawn), the Potency entry in assay [18], in assay [19], in [2], in assay [11], in assay [12] and in assay [4] was “inactive” each time. Moreover, the Potency entry in assay [13], in [20] and in [9] was “inactive” throughout. Besides, the Potency in assay [3] was 63.3 µM (active); in [16] it was 56.4 µM (active); in [8] it was 20.2 µM (active); in assay [10], 50.7 µM (active). Besides, the activity change, positive = activation in assay [6] (at 92.4 µM (top of the series)) was -46.8% (inactive).
With `c1ccsc1`, the Potency result in assay [18], in assay [19], in [2], in [11], in assay [3] and in assay [5] was “inactive” in each case. For the same compound, the Potency result in assay [13], in assay [14], in [20], in assay [15], in [7] and in [8] was “inactive” in each case. Moreover, the Potency entry in [10] and in assay [17] was “inactive” throughout.
On to `CCN1C(=O)c2ccccc2C1Nc1ccc(OCCN2CCCCC2)cc1` (stereo not drawn), for which the Potency result in [18], in [19], in assay [2], in assay [11], in assay [3] and in assay [5] was “inactive” in each case. Also, the Potency result in [13], in [14], in assay [20], in assay [15], in [7] and in assay [10] was “inactive” each time. Also, the Potency result in assay [17] was “inactive”. In assay [8], the Potency is 5.35 µM (active).
